Test results reported in ChEMBL document CHEMBL3988442, “University of Dundee, Small-Polar-MMV Screening Library” (2021).
For some of these results: Results with a measured potency or affinity are listed apart.

How the values were obtained:
Set-up in all cases: scale not given: direction of the effect not stated beside the values
[1] = target: Protein translocase subunit SecA (Escherichia coli (strain K12)) (UniProt P10408); assay: Assay to Identify E. coli SecA ATPase Inhibitors; format: functional; settings: 30 µM
Protein translocase subunit SecA (Escherichia coli (strain K12)), sequence (P10408 whole entry): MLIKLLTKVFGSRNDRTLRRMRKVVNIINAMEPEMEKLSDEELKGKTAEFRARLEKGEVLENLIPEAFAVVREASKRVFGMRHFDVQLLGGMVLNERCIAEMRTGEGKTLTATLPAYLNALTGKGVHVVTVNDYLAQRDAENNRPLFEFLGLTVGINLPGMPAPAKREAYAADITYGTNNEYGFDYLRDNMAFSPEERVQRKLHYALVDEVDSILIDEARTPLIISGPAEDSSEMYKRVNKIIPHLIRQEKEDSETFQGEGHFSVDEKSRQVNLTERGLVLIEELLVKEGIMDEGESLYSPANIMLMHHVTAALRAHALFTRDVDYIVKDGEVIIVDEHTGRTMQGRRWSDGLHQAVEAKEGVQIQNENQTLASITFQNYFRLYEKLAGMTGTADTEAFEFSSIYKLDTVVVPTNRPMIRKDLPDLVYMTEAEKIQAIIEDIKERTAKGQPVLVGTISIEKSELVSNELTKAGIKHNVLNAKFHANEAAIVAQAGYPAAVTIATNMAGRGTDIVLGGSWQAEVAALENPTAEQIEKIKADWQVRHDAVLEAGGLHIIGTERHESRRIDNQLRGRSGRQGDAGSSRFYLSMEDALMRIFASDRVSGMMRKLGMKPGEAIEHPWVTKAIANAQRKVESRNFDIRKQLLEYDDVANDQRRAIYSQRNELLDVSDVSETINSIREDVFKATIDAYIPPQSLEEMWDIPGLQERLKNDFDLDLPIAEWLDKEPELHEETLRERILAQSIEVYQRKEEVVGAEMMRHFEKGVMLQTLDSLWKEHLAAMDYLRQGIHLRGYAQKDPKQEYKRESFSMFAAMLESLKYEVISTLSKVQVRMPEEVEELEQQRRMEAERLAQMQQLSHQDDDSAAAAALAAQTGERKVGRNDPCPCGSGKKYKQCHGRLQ

[2] = target: T1, Ubiquitin-activating enzyme e1, putative (Leishmania donovani (strain BPK282A1)) (UniProt E9BSI1); assay: Leishmania donovani Ubiquitin Activating Enzyme (LdE1); format: functional; settings: 30 µM
T1 sequence (whole entry): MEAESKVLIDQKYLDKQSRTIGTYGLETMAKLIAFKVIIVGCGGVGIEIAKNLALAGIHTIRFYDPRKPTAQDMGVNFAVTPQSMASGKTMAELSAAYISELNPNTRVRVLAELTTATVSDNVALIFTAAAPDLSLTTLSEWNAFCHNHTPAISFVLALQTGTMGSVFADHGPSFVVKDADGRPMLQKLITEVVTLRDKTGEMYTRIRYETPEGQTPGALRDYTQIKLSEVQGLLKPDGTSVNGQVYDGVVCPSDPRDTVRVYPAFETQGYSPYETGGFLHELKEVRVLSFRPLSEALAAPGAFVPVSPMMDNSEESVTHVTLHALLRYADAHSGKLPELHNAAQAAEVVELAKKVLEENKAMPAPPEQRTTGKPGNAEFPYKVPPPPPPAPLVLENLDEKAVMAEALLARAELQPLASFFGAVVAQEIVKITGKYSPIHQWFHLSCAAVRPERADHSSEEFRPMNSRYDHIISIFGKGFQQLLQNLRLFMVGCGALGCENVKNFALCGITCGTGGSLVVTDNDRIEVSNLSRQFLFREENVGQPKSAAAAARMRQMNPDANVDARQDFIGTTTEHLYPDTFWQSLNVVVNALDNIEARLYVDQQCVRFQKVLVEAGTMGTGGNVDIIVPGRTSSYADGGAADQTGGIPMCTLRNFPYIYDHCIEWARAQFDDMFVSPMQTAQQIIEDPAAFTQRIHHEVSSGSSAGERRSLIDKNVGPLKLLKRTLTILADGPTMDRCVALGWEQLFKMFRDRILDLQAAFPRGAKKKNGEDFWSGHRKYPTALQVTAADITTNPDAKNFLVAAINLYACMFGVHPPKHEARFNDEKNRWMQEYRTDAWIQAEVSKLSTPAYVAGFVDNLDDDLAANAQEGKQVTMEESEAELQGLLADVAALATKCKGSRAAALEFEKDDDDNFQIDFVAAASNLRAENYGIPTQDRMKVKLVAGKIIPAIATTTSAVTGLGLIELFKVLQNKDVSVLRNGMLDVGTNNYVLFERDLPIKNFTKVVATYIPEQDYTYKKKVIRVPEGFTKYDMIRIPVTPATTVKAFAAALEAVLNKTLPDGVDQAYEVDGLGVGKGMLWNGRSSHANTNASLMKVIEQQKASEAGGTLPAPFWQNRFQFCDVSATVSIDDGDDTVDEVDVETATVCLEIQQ

[3] = target: AMP-activated protein kinase, AMPK (Homo sapiens) (UniProt P54646+O43741+P54619+Q9UGJ0+Q9Y478+Q13131+Q9UGI9); assay: AMP-dependent Kinase enzyme assay. An in vitro enzyme assay that detects ADP turnover that is directly proportional to AMPK activity. This uses naive AMPK that is activated during the assay with MK-8722; format: functional; settings: 30 µM
[4] = target: Sialic acid-binding Ig-like lectin 9 (Homo sapiens) (UniProt Q9Y336); assay: Hs-Siglec9 ALPHAscreen SOP 20170721; settings: 10 µM
Sialic acid-binding Ig-like lectin 9 (Homo sapiens), sequence (Q9Y336 whole entry): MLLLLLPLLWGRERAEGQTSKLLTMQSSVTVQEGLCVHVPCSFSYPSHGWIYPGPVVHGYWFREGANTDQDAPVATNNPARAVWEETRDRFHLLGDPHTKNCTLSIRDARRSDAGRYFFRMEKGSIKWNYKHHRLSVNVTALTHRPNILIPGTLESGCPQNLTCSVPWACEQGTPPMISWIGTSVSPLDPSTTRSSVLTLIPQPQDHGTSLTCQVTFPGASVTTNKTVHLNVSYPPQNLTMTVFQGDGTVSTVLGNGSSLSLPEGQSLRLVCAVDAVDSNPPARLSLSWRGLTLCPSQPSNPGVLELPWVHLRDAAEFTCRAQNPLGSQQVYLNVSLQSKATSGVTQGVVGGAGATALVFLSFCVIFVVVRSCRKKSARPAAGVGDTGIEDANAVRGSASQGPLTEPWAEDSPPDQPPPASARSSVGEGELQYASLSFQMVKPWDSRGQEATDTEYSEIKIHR

Trypanosoma cruzi = assay: Trypanosoma cruzi phosphomannomutase and mannose-1-phosphate guanylyltransferase assay; format: functional; settings: 10 µM
[5] = target: T2, Arginase-2, mitochondrial (Homo sapiens) (UniProt P78540); assay: in vitro enzyme assay to detect the production of urea directly proportional to the activity of Arginase II; format: functional; settings: 33.3 µM; further: in the data most compounds retested in dose-response had high values
T2 sequence (whole entry): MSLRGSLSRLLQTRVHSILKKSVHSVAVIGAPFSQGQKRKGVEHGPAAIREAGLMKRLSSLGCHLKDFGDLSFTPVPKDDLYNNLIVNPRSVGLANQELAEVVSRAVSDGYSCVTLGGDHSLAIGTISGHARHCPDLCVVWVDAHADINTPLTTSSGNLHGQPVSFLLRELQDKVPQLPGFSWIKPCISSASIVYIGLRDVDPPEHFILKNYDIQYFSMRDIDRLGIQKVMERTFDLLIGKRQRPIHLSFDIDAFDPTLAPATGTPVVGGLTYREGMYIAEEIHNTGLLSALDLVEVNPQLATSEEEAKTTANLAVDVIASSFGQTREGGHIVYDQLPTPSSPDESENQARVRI

[6] = target: T3, Proteasome subunit beta (Trypanosoma cruzi) (UniProt O96673); assay: Trypanosoma cruzi proteasome chymotrypsin-like activity (TcProtChymo) assay.; further: in the data most compounds retested in dose-response had high values; format: functional; settings: 9.37 µM
T3 sequence (whole entry): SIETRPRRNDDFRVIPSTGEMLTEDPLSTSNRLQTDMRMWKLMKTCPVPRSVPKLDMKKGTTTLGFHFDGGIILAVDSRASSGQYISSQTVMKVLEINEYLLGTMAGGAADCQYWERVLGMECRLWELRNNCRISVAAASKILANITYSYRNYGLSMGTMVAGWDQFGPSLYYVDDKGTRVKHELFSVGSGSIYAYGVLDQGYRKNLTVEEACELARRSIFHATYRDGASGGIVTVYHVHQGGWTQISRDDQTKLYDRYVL

Homo sapiens = organism: Homo sapiens; assay: To identify inhibition of the IFN signalling (Jak-Stat) pathway via expression of an eGFP reporter gene under the control of an IFN-stimulated response element (ISRE) containing MxA promoter.; format: functional; settings: 30 µM
[7] = target: T4, Tyrosyl-tRNA synthetase, putative (Trypanosoma cruzi (strain CL Brener)) (UniProt Q4DSP6); assay: Trypanosoma cruzi tyrosyl tRNA synthetase (TcYRS) _High Tyrosine SOP; format: functional; settings: 30 µM; further: in the data most compounds retested in dose-response had high values
T4 sequence (whole entry): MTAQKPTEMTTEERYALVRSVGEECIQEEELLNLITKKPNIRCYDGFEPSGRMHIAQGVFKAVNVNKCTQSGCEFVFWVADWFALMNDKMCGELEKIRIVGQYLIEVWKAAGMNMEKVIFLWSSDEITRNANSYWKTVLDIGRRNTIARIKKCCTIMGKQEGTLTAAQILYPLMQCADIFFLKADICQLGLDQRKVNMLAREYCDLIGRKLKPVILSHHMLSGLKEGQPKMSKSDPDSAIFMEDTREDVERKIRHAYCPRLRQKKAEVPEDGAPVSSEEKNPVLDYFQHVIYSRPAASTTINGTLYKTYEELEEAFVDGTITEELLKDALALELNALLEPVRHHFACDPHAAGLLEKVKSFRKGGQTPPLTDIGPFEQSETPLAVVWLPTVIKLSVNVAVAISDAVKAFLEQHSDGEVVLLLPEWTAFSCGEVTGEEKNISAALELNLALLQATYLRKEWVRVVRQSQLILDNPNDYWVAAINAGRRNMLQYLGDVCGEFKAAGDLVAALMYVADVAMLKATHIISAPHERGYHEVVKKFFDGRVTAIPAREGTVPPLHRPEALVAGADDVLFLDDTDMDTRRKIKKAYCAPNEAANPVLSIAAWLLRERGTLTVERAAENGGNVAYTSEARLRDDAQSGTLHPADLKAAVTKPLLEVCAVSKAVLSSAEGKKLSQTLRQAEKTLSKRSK

[8] = target: T4, Tyrosyl-tRNA synthetase, putative (Trypanosoma cruzi (strain CL Brener)); assay: Trypanosoma cruzi tyrosyl tRNA synthetase (TcYRS) SOP; format: functional; settings: 30 µM
[9] = target: Chromo domain-containing protein 1 (Saccharomyces cerevisiae (strain ATCC 204508 / S288c) (Baker's yeast)) (UniProt P32657); assay: ScCHD-1 Enzyme Inhibition Assay; format: functional; settings: 30 µM; further: in the data most compounds retested in dose-response had high values
Chromo domain-containing protein 1 (Saccharomyces cerevisiae (strain ATCC 204508 / S288c) (Baker's yeast)), sequence (P32657 whole entry, the tested form may be a part): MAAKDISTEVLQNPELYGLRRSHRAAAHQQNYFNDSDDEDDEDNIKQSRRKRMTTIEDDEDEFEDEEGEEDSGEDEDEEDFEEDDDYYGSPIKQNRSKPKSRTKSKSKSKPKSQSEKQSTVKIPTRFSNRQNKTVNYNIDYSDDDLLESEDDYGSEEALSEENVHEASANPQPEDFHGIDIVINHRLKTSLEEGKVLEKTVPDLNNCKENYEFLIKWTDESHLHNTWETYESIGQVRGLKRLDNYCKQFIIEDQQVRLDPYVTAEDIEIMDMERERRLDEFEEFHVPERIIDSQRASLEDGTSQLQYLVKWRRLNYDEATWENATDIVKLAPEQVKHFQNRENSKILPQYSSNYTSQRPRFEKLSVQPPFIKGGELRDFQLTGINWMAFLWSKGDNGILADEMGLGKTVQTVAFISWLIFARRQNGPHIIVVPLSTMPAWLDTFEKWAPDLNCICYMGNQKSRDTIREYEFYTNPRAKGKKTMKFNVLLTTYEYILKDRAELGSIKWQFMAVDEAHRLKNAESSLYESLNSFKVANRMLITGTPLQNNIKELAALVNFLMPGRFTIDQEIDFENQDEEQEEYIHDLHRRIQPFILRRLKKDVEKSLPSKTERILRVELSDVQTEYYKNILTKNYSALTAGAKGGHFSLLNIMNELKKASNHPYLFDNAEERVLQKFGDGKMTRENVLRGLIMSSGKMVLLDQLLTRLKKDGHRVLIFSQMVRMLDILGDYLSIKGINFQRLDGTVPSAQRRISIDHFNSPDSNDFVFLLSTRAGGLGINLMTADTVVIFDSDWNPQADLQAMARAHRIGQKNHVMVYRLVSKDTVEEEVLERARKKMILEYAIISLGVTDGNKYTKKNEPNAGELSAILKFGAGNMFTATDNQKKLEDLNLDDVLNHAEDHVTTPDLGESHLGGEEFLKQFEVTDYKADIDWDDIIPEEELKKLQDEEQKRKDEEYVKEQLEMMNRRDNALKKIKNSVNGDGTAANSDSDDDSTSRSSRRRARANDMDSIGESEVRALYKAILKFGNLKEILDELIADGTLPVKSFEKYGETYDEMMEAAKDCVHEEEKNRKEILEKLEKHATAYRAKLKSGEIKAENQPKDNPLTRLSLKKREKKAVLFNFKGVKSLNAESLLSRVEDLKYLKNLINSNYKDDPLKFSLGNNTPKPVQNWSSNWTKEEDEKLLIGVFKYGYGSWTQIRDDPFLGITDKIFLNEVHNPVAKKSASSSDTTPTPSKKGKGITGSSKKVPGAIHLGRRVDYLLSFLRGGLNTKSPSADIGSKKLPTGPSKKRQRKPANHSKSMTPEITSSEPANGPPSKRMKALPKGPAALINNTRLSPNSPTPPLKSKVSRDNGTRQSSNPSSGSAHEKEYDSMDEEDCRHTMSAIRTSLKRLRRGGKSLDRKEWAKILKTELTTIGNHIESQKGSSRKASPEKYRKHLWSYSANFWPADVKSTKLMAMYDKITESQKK

Compound | Percent Effect [1] [%] | Percent Effect [2] [%] | Percent Effect [3] [%] | Percent Effect [4] [%] | Percent Effect (Trypanosoma cruzi) [%] | Percent Effect [5] [%] | Percent Effect [6] [%] | Percent Effect (Homo sapiens) [%] | Percent Effect [7] [%] | Percent Effect [8] [%] | Percent Effect [9] [%]
O=C(NCc1ccc(-c2ccn[nH]2)cc1)N1CCC(N2CCCC2)C1 (stereo not given) | -6.43 | 2.63 | -5.77 | 6.24 | 1.59 | -5.4 | 4.65 | 5.01 | 10.3 | 18.5 | 1.9
COc1ccnc(N2CCN(C(=O)c3csc(C(C)C)n3)CC2)n1 | -7.52 | 10.8 | -3.77 | 29.4 | 9.68 | 5.21 | 7.3 | 13 | 4.3 | 11.1 | -11.3
O=c1c2cnc(N3CCCCC3)nc2ccn1-c1ccccc1 | -4.04 | 9.33 | -3.82 | -5.64 | 4.71 | -7.22 | 15 | 8.11 | 2.12 | 10.3 | -8.21
CN(C)C(=O)CO[C@H]1CN(Cc2ccc(F)cc2)[C@@H]2CCCO[C@H]12 | -4.67 | 10.4 | 1.52 | 9.7 | 4.23 | 2.76 | 15.3 | -1.14 | 5.38 | 11.1 | -1.79
CCc1noc(C2CCCCN2C(=O)c2nnc3ccccc3n2)n1 (stereo not given) | -4.1 | 9.33 | -3.18 | -0.0891 | 3.54 | -7.57 | 14.6 | -16.9 | 11.6 | 17.9 | -14.2
CC(C)N(CC(N)=O)Cc1csc(COc2ccc(F)cc2)n1 | -3.17 | 25.3 | -6.77 | 1.71 | 7.65 | -4.18 | 8.76 | 63.8 | 5.42 | 24.1 | -4.66
Cn1ncc2c(NCCC34CCCN3CCC4)nc(C3CCCC3)nc21 | -5.81 | 5.48 | 0.214 | 3.33 | 0.979 | 4.09 | 5.68 | -18.5 | 6.45 | 12.5 | -5.71
Cc1cc(C(=O)NCc2cccnc2OC(C)C)no1 | -2.03 | 8.11 | -0.722 | 4.58 | -5.19 | 4.41 | 3.42 | 27.8 | 6.4 | 13.6 | -0.257
Cc1cc(C)n(CC2CN(CCOc3cccc(C#N)c3)CCO2)n1 (stereo not given) | -6.03 | 13.2 | -3.15 | -7.82 | -1.21 | -0.719 | 1.44 | 6.94 | 7.39 | -6.17 | -0.144
O=C(NCC1CC1)[C@H]1C[C@H]2OCC[C@H]2N(CCc2ccccc2)C1 | -3.05 | 2.7 | 0.431 | -3.87 | -5.96 | -1.59 | 16.4 | 0.915 | 2.16 | 5.13 | -1.91
c1cnnc(N2CCCC2CNCc2cc[nH]n2)c1 (stereo not given) | -2.52 | 0 | 4.85 | -5.55 | 4.89 | 3.45 | -1.34 | -3.22 | 1.47 | 7.32 | -6.65
CC(C)N(C)C(=O)C1=NOC2(CCN(C(=O)c3ccc(Cl)cc3)C2)C1 (stereo not given) | -0.137 | 5.48 | 1.89 | 5.19 | -7.54 | -1.6 | 17.6 | 27.1 | 8.33 | 8.64 | -3.93
Cc1cccc(Cn2ccc(NS(C)(=O)=O)n2)c1 | -6.41 | 7.79 | -2.37 | 7.5 | 7.77 | -40 | 9.65 | 0.107 | 6.45 | 11.1 | -7.65
CC1(C)CC(N2Cc3nc(N4CCOCC4)ncc3C2=O)CC(C)(C)N1 | -6.55 | 2.6 | 1.41 | 1.23 | -9.93 | 2.76 | 10.8 | 13.3 | 0 | -1.24 | -0.541
Cc1cc(C[C@@H]2COC[C@@H]2NC(=O)CN2CCCC2)on1 | -4.18 | 2.74 | 1.08 | -9.23 | 1.96 | -1.82 | -4.61 | 18.8 | 5.38 | 10 | -4.15
Cc1cc(NC(=O)NCc2ccccn2)n(C)n1 | -3.34 | -6.33 | 3.11 | 5.94 | 0.103 | -2.37 | 15.6 | -16.7 | 2.08 | 12.7 | -12.3
c1ncn(CC2CN(CC3CCCC3)CCO2)n1 (stereo not given) | -3.42 | 11.4 | -1.94 | -0.971 | -1.54 | 6.24 | 11.8 | 10.9 | 0 | 7.59 | -14
Cc1nn(C)c(N(C)C)c1CNCc1cccnc1-n1cncn1 | -3.71 | 8.86 | 1.44 | 1.22 | -4.21 | 3.23 | 12.9 | -1.83 | 7.29 | 12.7 | -7.57
CCCn1nc2c(cc1=O)CN(CCS(C)(=O)=O)CC2 | -6.22 | -5.41 | -30.8 | 22.6 | 2.17 | -6.01 | 7.75 | 7.82 | 8.37 | 16.1 | -11.1
Cn1ccnc1CN1CCC2(CC1)CC(Oc1cccnc1)C2 | -2.04 | 8 | 4.85 | 10.2 | -1.35 | -23.8 | 1.88 | 6.63 | 10.4 | 22.5 | -6.08
